PubChem BioAssay (NCI)
This is part of a sample that, as a whole, favours compounds with a hit. Of some 79,000 tested, about 15% had one in any assay. Active and inactive are the calls of the source. No stated cut-off is given here; in the data, active means growth inhibition above about 70%; inactive means the rest.

Key:
[1] = NCI Yeast Anticancer Drug Screen. Data for the rad52 strain (AID 147);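 further: 0% = growth of vehicle-treated control cultures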; conditions: S. cerevisiae rad52 mutant growth inhibition, active compounds read high
How it was run: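 Screen used a yeast mutant impaired in DNA repair. After compound exposure, growth was measured. Values reflect inhibition compared with vehicle-treated cells.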

[2] = NCI Yeast Anticancer Drug Screen. Data for the wt1 strain (AID 149);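 further: 0% = growth of vehicle-treated wt1 cultures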; conditions: S. cerevisiae wt1 strain (SPY 50644) growth inhibition, active compounds read high
How it was run: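 Vehicle-normalised growth inhibition; strain wt1; compound exposure.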

[3] = NCI Yeast Anticancer Drug Screen. Data for the rad50EPP+ strain (AID 151);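 further: 0% = growth of vehicle-treated control cultures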; conditions: S. cerevisiae rad50 mutant strain, active compounds read high
How it was run: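 Exposing the rad50EPP+ strain to each compound, growth was compared with vehicle-only cultures to give inhibition.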

[4] = NCI Yeast Anticancer Drug Screen. Data for the mgt1 strain (AID 153); conditions: S. cerevisiae mgt1 mutant growth inhibition, active compounds read high
How it was run: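 Genetically defined yeast (mgt1) treated with compound; inhibition of growth expressed against vehicle-treated controls.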

[5] = NCI Yeast Anticancer Drug Screen. Data for the rad50 strain (AID 155);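 further: 0% = growth of vehicle-only cultures of the same strain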; conditions: S. cerevisiae rad50 strain growth inhibition, active compounds read high
How it was run: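 A DNA repair-deficient yeast mutant serves as the test organism; compound-induced growth inhibition is calculated against vehicle-treated cells.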

[6] = NCI Yeast Anticancer Drug Screen. Data for the mec2-1 strain (AID 157); conditions: S. cerevisiae mec2-1 strain, active compounds read high
How it was run: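 Readout is yeast growth inhibition, normalised to vehicle-treated controls, in the mec2-1 strain exposed to compound.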

[7] = NCI Yeast Anticancer Drug Screen. Data for the rad14 strain (AID 159);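 further: 0% = growth of vehicle-treated control cultures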; conditions: S. cerevisiae rad14 strain growth inhibition, active compounds read high
How it was run: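 Vehicle-treated cultures served as the baseline for growth inhibition of a DNA repair-mutant yeast strain exposed to each compound.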

[8] = NCI Yeast Anticancer Drug Screen. Data for the sgs1 mgt1 strain (AID 161);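 further: 0% = growth of cultures given vehicle only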; conditions: S. cerevisiae sgs1 mgt1 strain, active compounds read high
How it was run: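 Percent growth inhibition was derived by comparing compound-exposed mutant yeast with vehicle-exposed cultures. The strain carries alterations in DNA damage repair.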

[9] = NCI Yeast Anticancer Drug Screen. Data for the CLN2oe strain (AID 163);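 further: 0% = growth of vehicle-only control cultures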; conditions: S. cerevisiae CLN2oe strain, active compounds read high
How it was run: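 Values reflect how much compound exposure reduced yeast growth, referenced to vehicle-exposed cells. Assay organism is a strain with a defined genetic change affecting cell-cycle control.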

[10] = NCI Yeast Anticancer Drug Screen. Data for the cln2 rad14 strain (AID 165);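 further: 0% = growth equal to vehicle treated cultures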; conditions: S. cerevisiae cln2 rad14 strain, active compounds read high
How it was run: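 Relative to vehicle controls, growth inhibition of compound-treated cln2 rad14 yeast was recorded.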

[11] = NCI Yeast Anticancer Drug Screen. Data for the bub3 strain (AID 167); conditions: S. cerevisiae bub3 mutant strain, active compounds read high
How it was run: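 Inhibition values come from growth of compound-treated mutant yeast normalised to vehicle-treated controls.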

[12] = NCI Yeast Anticancer Drug Screen. Data for the wt2 strain (AID 169);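 further: 0% = growth of vehicle-treated yeast cultures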; conditions: S. cerevisiae wt2 strain growth inhibition, active compounds read high
How it was run: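 Values express reduction in yeast growth under compound treatment, referenced to vehicle-treated cells.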

[13] = NCI Yeast Anticancer Drug Screen. Data for the mlh1 strain (AID 171);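 further: 0% = growth of vehicle-treated control cultures of the same strain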; conditions: S. cerevisiae mlh1 strain growth inhibition, active compounds read high
How it was run: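 Steps: expose the defined-mutant yeast strain to compound; expose a parallel culture to vehicle; measure growth; express compound effect as inhibition relative to the vehicle culture.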

[14] = NCI Yeast Anticancer Drug Screen. Data for the sgs1 strain (AID 173);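 further: 0% = growth of vehicle-only control cultures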; conditions: S. cerevisiae sgs1 mutant, active compounds read high
How it was run: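 Treat defined-mutant yeast with compound; measure growth; calculate inhibition relative to vehicle-treated cells.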

[15] = NCI Yeast Anticancer Drug Screen. Data for the mlh1 rad18 strain (AID 175); conditions: S. cerevisiae mlh1 rad18 strain growth inhibition, active compounds read high
How it was run: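 Test agents were incubated with a yeast strain of defined genotype (DNA damage repair defect). Inhibition of growth was derived by comparison with vehicle-exposed cultures.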

[16] = NCI Yeast Anticancer Drug Screen. Data for the rad18 strain (AID 177); conditions: S. cerevisiae rad18 mutant growth inhibition, active compounds read high
How it was run: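 A genetically defined yeast mutant impaired in DNA damage repair was treated with test compounds, then its growth was measured against cultures receiving vehicle alone.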

[17] = at 5.0 µM (retest, dose inferred, filed as 0.5)
[18] = at 50.0 µM (retest, dose inferred, filed as 5.0)

Measured: growth inhibition

O=[N+]([O-])c1cccc([N+](=O)[O-])c1S(=O)(=O)c1ccccc1
inactive: [2]; at 1.2 µM 20% | [2]; at 3.7 µM 33% | [2]; at 11.0 µM 67% | [4]; at 1.2 µM 19% | [4]; at 3.7 µM 1% | [4]; at 11.0 µM 68% | [6]; at 1.2 µM 19% | [6]; at 3.7 µM 37% | [6]; [17] 14% | [7]; at 1.2 µM -13% | [7]; at 3.7 µM 0% | [7]; at 11.0 µM 59% | [8]; [17] 2% | [8]; [18] 33% | [8]; at 50.0 µM 65.1% | [9]; at 1.2 µM 7% | [9]; at 3.7 µM 4% | [9]; at 11.0 µM 52% | [10]; [17] -8% | [10]; at 50.0 µM 34.8% | [11]; at 1.2 µM 0% | [11]; at 3.7 µM 8% | [11]; [17] 5% | [11]; at 11.0 µM 56% | [12]; at 1.2 µM 1% | [12]; at 3.7 µM 22% | [12]; at 11.0 µM 60% | [13]; at 1.2 µM -1% | [13]; at 3.7 µM 22% | [14]; at 1.2 µM 22% | [14]; at 3.7 µM 42% | [15]; [17] 41% | [16]; at 1.2 µM 17% | [16]; at 3.7 µM 30%
active: [1]; at 1.2 µM 87% | [1]; at 3.7 µM 93% | [1]; at 11.0 µM 97% | [1]; at 33.0 µM 98% | [1]; at 100.0 µM 97% | [2]; at 33.0 µM 89% | [2]; at 100.0 µM 93% | [3]; at 1.2 µM 76% | [3]; at 3.7 µM 88% | [3]; at 11.0 µM 93% | [3]; at 33.0 µM 94% | [3]; at 100.0 µM 92% | [4]; at 33.0 µM 93% | [4]; at 100.0 µM 94% | [5]; at 1.2 µM 83% | [5]; at 3.7 µM 91% | [5]; [17] 82% | [5]; at 11.0 µM 95% | [5]; at 33.0 µM 97% | [5]; [18] 87% | [5]; at 50.0 µM 82.8% | [5]; at 100.0 µM 96% | [6]; at 11.0 µM 87% | [6]; at 33.0 µM 96% | [6]; [18] 91% | [6]; at 50.0 µM 83.3% | [6]; at 100.0 µM 95% | [7]; at 33.0 µM 92% | [7]; at 100.0 µM 92% | [9]; at 33.0 µM 84% | [9]; at 100.0 µM 85% | [10]; [18] 76% | [11]; at 33.0 µM 92% | [11]; [18] 88% | [11]; at 50.0 µM 77.6% | [11]; at 100.0 µM 81% | [12]; at 33.0 µM 90% | [12]; at 100.0 µM 94% | [13]; at 11.0 µM 76% | [13]; at 33.0 µM 97% | [13]; at 100.0 µM 95% | [14]; at 11.0 µM 75% | [14]; at 33.0 µM 95% | [14]; at 100.0 µM 94% | [15]; [18] 76% | [15]; at 50.0 µM 87.9% | [16]; at 11.0 µM 82% | [16]; at 33.0 µM 95% | [16]; at 100.0 µM 95%

CCOC(=O)C(NC(=O)c1ccccc1)(N1CCN(c2cc3c(cc2F)c(=O)c(C(=O)O)cn3C2CC2)CC1)C(F)(F)F (stereo unspecified)
active: [1]; at 100.0 µM 75% | [5]; [18] 76% | [5]; at 50.0 µM 74.6% | [5]; at 100.0 µM 79%
inactive: [1]; at 1.2 µM -1% | [1]; at 3.7 µM 2% | [1]; at 11.0 µM 11% | [1]; at 33.0 µM 35% | [2]; at 1.2 µM -2% | [2]; at 3.7 µM -1% | [2]; at 11.0 µM -1% | [2]; at 33.0 µM 0% | [2]; at 100.0 µM 2% | [3]; at 1.2 µM -1% | [3]; at 3.7 µM 0% | [3]; at 11.0 µM 1% | [3]; at 33.0 µM 2% | [3]; at 100.0 µM 14% | [4]; at 1.2 µM 1% | [4]; at 3.7 µM 1% | [4]; at 11.0 µM 0% | [4]; at 33.0 µM 1% | [4]; at 100.0 µM 2% | [5]; at 1.2 µM 0% | [5]; at 3.7 µM 5% | [5]; [17] -7% | [5]; at 11.0 µM 14% | [5]; at 33.0 µM 47% | [6]; at 1.2 µM -1% | [6]; at 3.7 µM -2% | [6]; [17] -6% | [6]; at 11.0 µM 0% | [6]; at 33.0 µM 2% | [6]; [18] -27% | [6]; at 50.0 µM 3.05% | [6]; at 100.0 µM 3% | [7]; at 1.2 µM 0% | [7]; at 3.7 µM 2% | [7]; at 11.0 µM 4% | [7]; at 33.0 µM 3% | [7]; at 100.0 µM 2% | [8]; [17] -6% | [8]; [18] -15% | [8]; at 50.0 µM -4.1% | [9]; at 1.2 µM -1% | [9]; at 3.7 µM 3% | [9]; at 11.0 µM 2% | [9]; at 33.0 µM 6% | [9]; at 100.0 µM 9% | [10]; [17] 41% | [10]; [18] -13% | [10]; at 50.0 µM 18.5% | [11]; at 1.2 µM -1% | [11]; at 3.7 µM 2% | [11]; [17] -15% | [11]; at 11.0 µM 3% | [11]; at 33.0 µM -39% | [11]; [18] 3% | [11]; at 50.0 µM -16.1% | [11]; at 100.0 µM 3% | [12]; at 1.2 µM -1% | [12]; at 3.7 µM -2% | [12]; at 11.0 µM -2% | [12]; at 33.0 µM -2% | [12]; at 100.0 µM 1% | [13]; at 1.2 µM -1% | [13]; at 3.7 µM -1% | [13]; at 11.0 µM 0% | [13]; at 33.0 µM 0% | [13]; at 100.0 µM 1% | [14]; at 1.2 µM -1% | [14]; at 3.7 µM 0% | [14]; at 11.0 µM 3% | [14]; at 33.0 µM 3% | [14]; at 100.0 µM 2% | [15]; [17] -21% | [15]; [18] 12% | [15]; at 50.0 µM -1.95% | [16]; at 1.2 µM -3% | [16]; at 3.7 µM -1% | [16]; at 11.0 µM 0% | [16]; at 33.0 µM 2% | [16]; at 100.0 µM 6%
